Experimental data taken from PMC4336329 (PLoS ONE, 2015).
Out of some 310,000 compounds screened, about 2,200 (0.71%) showed an effect of 50% or more. Effects have a minus sign here. Many of the other results were omitted from the sample, so strong results are more common in it than they were.

Each molecule was assayed against human ether-à-go-go-related gene (hERG) potassium channel (human, UniProt Q12809) (assay: primary screen, population patch clamp on CHO cells stably expressing hERG; higher = less effect of the substance).
human ether-à-go-go-related gene (hERG) potassium channel, sequence (Q12809 whole entry, looked up): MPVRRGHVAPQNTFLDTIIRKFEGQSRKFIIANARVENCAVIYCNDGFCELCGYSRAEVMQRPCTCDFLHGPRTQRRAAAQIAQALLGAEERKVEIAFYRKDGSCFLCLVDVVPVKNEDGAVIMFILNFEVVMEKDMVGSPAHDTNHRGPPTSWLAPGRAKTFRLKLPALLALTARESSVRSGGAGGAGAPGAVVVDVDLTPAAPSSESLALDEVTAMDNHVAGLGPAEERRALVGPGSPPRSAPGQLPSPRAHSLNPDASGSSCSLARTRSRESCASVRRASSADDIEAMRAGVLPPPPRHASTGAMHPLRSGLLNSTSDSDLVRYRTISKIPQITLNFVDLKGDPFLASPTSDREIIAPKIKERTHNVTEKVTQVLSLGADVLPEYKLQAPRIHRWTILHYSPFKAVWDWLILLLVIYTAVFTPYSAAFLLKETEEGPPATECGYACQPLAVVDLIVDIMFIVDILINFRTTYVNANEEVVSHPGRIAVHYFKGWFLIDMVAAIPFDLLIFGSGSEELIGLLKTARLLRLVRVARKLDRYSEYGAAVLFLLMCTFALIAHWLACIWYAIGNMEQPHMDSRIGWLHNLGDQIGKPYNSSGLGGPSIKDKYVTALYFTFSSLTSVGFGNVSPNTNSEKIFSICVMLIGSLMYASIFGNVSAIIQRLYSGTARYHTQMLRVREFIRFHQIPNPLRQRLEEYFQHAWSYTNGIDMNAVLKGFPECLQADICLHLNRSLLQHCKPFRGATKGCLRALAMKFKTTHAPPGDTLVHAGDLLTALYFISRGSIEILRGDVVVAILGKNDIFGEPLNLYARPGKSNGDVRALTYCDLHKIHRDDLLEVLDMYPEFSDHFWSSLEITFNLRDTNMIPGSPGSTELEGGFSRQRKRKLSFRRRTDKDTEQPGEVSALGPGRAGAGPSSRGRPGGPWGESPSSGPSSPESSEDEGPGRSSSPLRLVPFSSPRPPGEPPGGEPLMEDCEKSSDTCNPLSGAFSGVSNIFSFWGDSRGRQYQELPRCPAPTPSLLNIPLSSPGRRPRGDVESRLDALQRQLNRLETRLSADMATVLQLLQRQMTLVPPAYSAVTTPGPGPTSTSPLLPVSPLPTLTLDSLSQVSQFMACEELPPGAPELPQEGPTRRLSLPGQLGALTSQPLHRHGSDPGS

| Structure (SMILES) | hERG current change (%, negative = inhibition) at 1uM [%] |
| --- | --- |
| Cc1cc(C)n2c(Br)c(CSc3nc4ccccc4o3)nc2n1 | -53 |
| Cc1nonc1C(=O)N1CCCC(N2CCN(c3ccc(F)cc3)CC2)C1 (stereo not drawn) | -17.7 |
| CCCCN(C)CCN1C(=O)C2C(C(=O)Nc3ccc(C)cc3)C3C=CC2(O3)C1C(=O)NC1CCCCC1 (stereo not drawn) | 15.1 |
| CCCCC(=O)N1CCN(c2ccc(OC)cc2[N+](=O)[O-])CC1 | -54.5 |
| CC(C)CCC(CCN1CCCC1)c1ccc2c(c1)OCO2.O=C(O)C(=O)O (stereo not drawn) | -83.3 |
| O=c1cc(CN2CCN(C/C=C/c3ccccc3)CC2)c2cc(O)c(-c3ccccc3)cc2o1 | 12.8 |
| COc1ccc(Cc2noc(CN3CCN(C4CCc5ccccc5C4)CC3)n2)cc1OC (stereo not drawn) | -32 |
| C=CCc1ccc(OCC(O)CN2CCCCC2)c(OC)c1 (stereo not drawn) | -16.5 |
| CCn1cc(C(=O)N2CCC3(CC2)OCCO3)c(=O)c2cc(S(=O)(=O)N3CCCC3)ccc21 | 15.9 |
| Cc1ccc(NC(=S)NCCc2ccc(Cl)cc2)c(C)c1 | 12.4 |
| Cl.N=c1ccn(Cc2ccccc2Cl)cc1 | 16.8 |
| Cc1cccc(C(=O)NCCC(=O)NCc2ccccc2F)c1 | 5.88 |
| CC(C(O)c1ccc(O)cc1)N1CCC(Cc2ccccc2)CC1.O.O=C(O)C(O)C(O)C(=O)O (stereo not drawn) | -37.8 |
| CCc1ccc(NC(=O)CSCCN2C(=O)c3ccccc3C2=O)cc1 | -8.99 |
| COCCNCCCOc1ccc(Br)cc1Cl.O=C(O)C(=O)O | 0.786 |
| CCn1cc([N+](=O)[O-])c(C(=O)N2N=C(c3ccc(O)c(OC)c3)CC2c2ccccc2O)n1 (stereo not drawn) | 18.1 |
| CCCCc1ccc(NC(=O)C(=O)NCCN2CCN(Cc3ccc([N+](=O)[O-])cc3)CC2)cc1 | -6.8 |
| CCN1C(=O)C(CC(=O)Nc2ccc(F)cc2)N(CCCN2CCN(c3ccc(F)cc3)CC2)C1=S (stereo not drawn) | 0.806 |
| Cc1cc(C(=O)CN2CCN(CC(=O)Nc3ccc(F)cc3)CC2)c(C)n1C1CC1 | -72.3 |
| Cc1cccc(NC(=O)c2cc(NC(=O)c3ccccc3)ccc2N2CCCCC2)c1 | 3.79 |
| Cn1cnnc1SCC(=O)Nc1sc2c(c1C(N)=O)CCC2 | 13.3 |
| O=C(CCc1ccc(S(=O)(=O)NCCc2ccccc2)cc1)NCc1ccco1 | 6 |
| COc1ccc(CN2CCN(Cc3ccc(C(F)(F)F)cc3)CC2)c(OC)c1.O=C(O)C(=O)O | -66.6 |
| Cc1sc2nc(CN3CCCCC3)nc(Nc3ccc4c(c3)OCCO4)c2c1C | -89.2 |
| O=C(Nc1ccccc1N1CCN(C(=O)c2ccc(Cl)cc2)CC1)c1cccnc1 | -77 |
| COc1ccc(N2CCN(C(=O)c3cc(=O)c4cc(C)ccc4o3)CC2)cc1 | -3.09 |
| CCCCNC(=O)C1CCN(C/C(C)=C/c2ccccc2)CC1.O=C(O)C(=O)O | -33.9 |
